A word on the inhibition: it is the drop in the measured response relative to a control, in per cent.

The whole screen tested about 190,000 compounds, of which about 200 (0.11%) were called active. The sample holds actives, similar compounds and a random draw of the others, so the mix is not that of the screen. No stated cut-off is given here; in the data, active means inhibition above about 40%.

The values that follow come from PubChem BioAssay AID1009 (NMMLSC, 2008).

For the test, the target named is Induced myeloid leukemia cell differentiation protein Mcl-1 (Homo sapiens) (UniProt Q07820). Kind of test: Mcl-1/Bim interaction disruptors – biochemical, bead-based flow cytometry, multiplex, primary screen (AID 1009).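 Further: 0% = no compound tracer wells and 100% = peptide blocker.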 The settings on record: Bim peptide-Mcl-1 binding, at 10 µM, stronger effect = higher value.
Sequence of Induced myeloid leukemia cell differentiation protein Mcl-1 (Homo sapiens) (Q07820 whole entry, looked up): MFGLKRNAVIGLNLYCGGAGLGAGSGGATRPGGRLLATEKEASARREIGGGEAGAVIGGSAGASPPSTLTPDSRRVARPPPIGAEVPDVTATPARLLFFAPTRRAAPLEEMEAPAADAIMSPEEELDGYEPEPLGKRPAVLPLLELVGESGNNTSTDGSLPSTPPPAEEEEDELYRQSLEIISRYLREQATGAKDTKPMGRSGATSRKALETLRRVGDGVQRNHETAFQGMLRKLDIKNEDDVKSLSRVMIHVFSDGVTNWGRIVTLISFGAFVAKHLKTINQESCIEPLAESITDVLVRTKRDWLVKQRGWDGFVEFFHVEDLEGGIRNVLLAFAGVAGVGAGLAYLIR
On to `Cn1cc(Cl)c(C(=O)NNC(=S)Nc2cccc(Cl)c2)n1`, for which the inhibition was -1% (inactive).

With `Cc1ccc(Cl)c(NC(=O)CN2CCN(C=O)CC2)c1`, the inhibition is 0% (inactive).

With `CCc1nn(CCCN2CCN(c3cccc(Cl)c3)CC2)c(=O)n1CCOc1ccccc1`, the inhibition is 0% (inactive).

For `Cc1[nH]c2ccccc2c1SCC(=O)Nc1nccs1`, the inhibition was -1% (inactive).

In the case of `O=C(O)c1cccc(NC(=S)N/N=C/c2c[nH]c3ccccc23)c1`, the inhibition is -3% (inactive).

In the case of `O=C(Nc1ccc(F)cc1)C1CCN(C(=O)c2ccc([N+](=O)[O-])cc2)CC1`, the inhibition was 0% (inactive).

Turning to `CC(=O)Nc1ccc(-c2csc(NC=C3C(=O)OC(C)(C)OC3=O)n2)cc1`, the inhibition is -8% (inactive).

Regarding `CC(=O)N1CCN(S(=O)(=O)c2ccc(C)c([N+](=O)[O-])c2)C1C(C)C` (configuration not stated), the inhibition was 0% (inactive).

As for `CCC(=O)NCc1cc(-c2nn(C)c(=O)c3ccccc23)ccc1OC`, the inhibition was -1% (inactive).

Regarding `O=C(/C=C/c1ccc([N+](=O)[O-])cc1)NCCSCc1ccco1`, the inhibition was -5% (inactive).

Consider `N#C/C(C(=S)Nc1ccccc1)=C1/NN=C(N2CCOCC2)N1c1ccccc1`, for which the inhibition is 0% (inactive).

For the compound `CC1CCCC(NC(=O)c2cccc(N3CCCC3=O)c2)C1C` (configuration not stated), the inhibition is 1% (inactive).

For the compound `Cc1ccc(S(=O)(=O)N2CCN(C(=O)c3cccs3)CC2)cc1`, the inhibition was -5% (inactive).

On to `CCCNC(=O)NC(=O)COC(=O)CC(NC(N)=O)c1ccc(Cl)cc1` (configuration not stated), for which the inhibition was -8% (inactive).

As to `Cc1cc(C)nc(Nc2ncn[nH]2)n1`, the inhibition is 1% (inactive).

In the case of `Cc1ccc2[nH]cc(CCCN3C(=O)c4ccccc4C3=O)c2c1`, the inhibition was -3% (inactive).

`COc1cccc(NC(=O)COC(=O)CCOc2ccccc2OC)c1`: the inhibition is 0% (inactive).

Consider `Cc1ccc(S(=O)(=O)NCC(=O)OCC(=O)N2CCc3ccccc32)cc1`, for which the inhibition was -6% (inactive).

In the case of `CCOC(=O)Cc1ncccc1C(=O)Nc1ccc(OC(F)(F)F)cc1`, the inhibition is -7% (inactive).

On to `Cc1ccc(C(=O)O)cc1NC(=O)c1ccc(Cn2nc(C)c(Cl)c2C)o1`, for which the inhibition was 1% (inactive).

As to `O=C(COC(=O)CCCSc1nc2ccccc2[nH]1)Nc1ccc(Oc2ccccc2)cc1`, the inhibition is 2% (inactive).

Take `COc1cccc(NC(=O)C(Sc2nc3ccccc3c(=O)n2CC(C)C)c2ccccc2)c1` (configuration not stated): the inhibition is -1% (inactive).

Consider `O=[N+]([O-])c1ccc(F)cc1Oc1nc(-c2cccnc2)nc2ccccc12`, for which the inhibition is 4% (inactive).

Regarding `CCc1[nH]nc(C(=O)N2CCCC(CNS(=O)(=O)c3cccs3)C2)c1C` (configuration not stated), the inhibition was 0% (inactive).

Turning to `Cn1c(CCC(=O)OCC(=O)NCc2ccccc2Cl)nc(=O)c2ccccc21`, the inhibition was -2% (inactive).

`O=C(CC1SC(=Nc2ccccc2)N(Cc2ccccn2)C1=O)Nc1cccc(Cl)c1` (configuration not stated): the inhibition was 2% (inactive).

For the compound `COc1ccccc1NC(=O)C[n+]1ccccc1`, the inhibition was 0% (inactive).

For the compound `CCOC(=O)c1sc(=NC(=O)/C=C/c2cccs2)n(C)c1C`, the inhibition was 3% (inactive).

Turning to `O=C(Nc1nnc(-c2ccco2)o1)c1ccc(S(=O)(=O)N2CCOCC2)cc1`, the inhibition is 0% (inactive).

`CCOC(=O)c1c(-c2cccc(N)c2)cn2ccccc12`: the inhibition is 0% (inactive).

As for `O=c1[nH]c(CN2CCOCC2)nc2scc(-c3ccccc3)c12`, the inhibition is 0% (inactive).

In the case of `O=C1CCC/C(=N\NC(=O)NC2CCCCC2)C1`, the inhibition was 1% (inactive).

Consider `CCOC(=O)c1sc2nc(C)nc(Nc3ccc(OC)c(OC)c3)c2c1C`, for which the inhibition was 3% (inactive).

With `CCOC(=O)c1ccc(NNC(C)=O)c([N+](=O)[O-])c1`, the inhibition is -1% (inactive).

Turning to `COc1cc(C(O)c2nc3ccccc3n2C)cc(OC)c1OC` (configuration not stated), the inhibition is 0% (inactive).

As for `O=C(NC(=S)NC1CCSC1=O)c1ccccc1F` (configuration not stated), the inhibition is 0% (inactive).

Consider `CCCCn1nc(C(=O)OCC(=O)Nc2sccc2C(N)=O)c2ccccc2c1=O`, for which the inhibition is -1% (inactive).

Take `COC(=O)CNC(=O)c1ccc(OC2CCN(C(=O)C3CC3)CC2)cc1`: the inhibition is -2% (inactive).

For `Cc1ccc(S(=O)(=O)N(C)C)cc1NC(=O)COC(=O)C1COc2ccccc2O1` (configuration not stated), the inhibition is 3% (inactive).

As to `COc1ccc(-n2c(C)cc(C(=O)COC(=O)c3cc(OC)c(OC)cc3NC(=O)c3cccs3)c2C)cc1`, the inhibition is -5% (inactive).

As to `CCCCN(CC)CCNC(=O)CCNC(=O)Cn1ccc2ccccc2c1=O`, the inhibition is -4% (inactive).

Regarding `Cc1ccc(C)c(Cn2cnc3c(oc4ccccc43)c2=O)c1`, the inhibition is -1% (inactive).

In the case of `O=C(CCN1C(=O)c2ccncc2C1=O)Nc1cc(F)ccc1F`, the inhibition is 0% (inactive).

Take `CCCNC(=O)OC[C@H]1O[C@H](CCO/N=C/[C@@H](NS(=O)(=O)c2ccc(C)cc2)[C@H](C)/C=C/CC(=O)OC)C=C[C@@H]1Oc1ccc(OC)cc1`: the inhibition is -2% (inactive).

As to `Cc1nn(CC(=O)NCc2ccccn2)c(C)c1[N+](=O)[O-]`, the inhibition was 0% (inactive).

Consider `CCCOc1ccc(Cn2ccnc2)cc1[N+](=O)[O-]`, for which the inhibition was -1% (inactive).

For `O=C(CCSc1ccccc1)N1CCN(c2ccccc2F)CC1`, the inhibition is -2% (inactive).

For the compound `Cc1cc(NC(=O)CSCc2ccccc2C)no1`, the inhibition was 0% (inactive).

On to `Cc1cc(OCCN2CCCC2)cc(C(C)C)c1`, for which the inhibition was -3% (inactive).

On to `Cc1ccc(S(=O)(=O)NC(=O)COc2ccccc2C)cc1`, for which the inhibition is 51% (active).

Turning to `COc1ccc(NC(=S)Nc2ccc(S(N)(=O)=O)cc2)c(C)c1`, the inhibition was -2% (inactive).

On to `c1ccc2sc(NN=C3CCCC3)nc2c1`, for which the inhibition is 0% (inactive).

As to `CC(C(=O)NCC1CCCCC1)N(C)Cc1cccc(Cl)c1` (configuration not stated), the inhibition was -1% (inactive).

For the compound `COCCn1c(=NC(=O)c2ccccc2[N+](=O)[O-])sc2cc(S(C)(=O)=O)ccc21`, the inhibition is -2% (inactive).

For `CCOCC(=O)Nc1ncc(S(=O)(=O)c2ccc([N+](=O)[O-])cc2)s1`, the inhibition is 0% (inactive).

For the compound `CCOc1cc(CNCc2ccccn2)ccc1OCC(=O)NC(C)(C)C`, the inhibition is -5% (inactive).

Turning to `O=C1CS(=O)CN1c1ccc(Oc2ccccc2)cc1` (configuration not stated), the inhibition is 0% (inactive).

Consider `CCC(=O)N1c2ccccc2NC2=C(C(=O)CCC2)C1c1ccco1` (configuration not stated), for which the inhibition is 0% (inactive).

As for `COc1ccc(CC(NC(C)=O)C(=O)NC2CCN(C(=O)C3CC3)CC2)cc1OC` (configuration not stated), the inhibition is 1% (inactive).

Regarding `O=C(N/N=C/c1ccco1)c1ccc(NC(=O)C2CC2)cc1`, the inhibition was -2% (inactive).

Consider `CSc1nc2nc(-c3cccc(C(F)(F)F)c3)ccn2n1`, for which the inhibition is 5% (inactive).

As for `COc1ccc(C(=O)N2CCC(C(=O)Nc3ccc(C)cc3)CC2)cc1`, the inhibition was -3% (inactive).

For `CC(=O)N1CCN(S(=O)(=O)c2c(F)cc(F)c(Cl)c2F)CC1`, the inhibition is -1% (inactive).

As to `COc1ccc(N2CCN(C(=O)C3CCN(S(=O)(=O)c4ccc(C)cc4)CC3)CC2)cc1`, the inhibition is 0% (inactive).

`COc1ccc(-c2ccc(CNCCCN3CCOCC3)o2)cc1Cl`: the inhibition was 2% (inactive).

For `CSc1ccc(CN2C(=O)NC3(CCCCCC3)C2=O)cc1`, the inhibition was 3% (inactive).

`CCc1c(SCCC(=O)O)nc2ccccc2c1C`: the inhibition is -1% (inactive).

As to `O=S(=O)(c1ccc(F)cc1)N1CCN(C(=S)NCc2ccco2)CC1`, the inhibition is -6% (inactive).

Take `Cc1cc(C)c(C(N)=O)c(Cl)n1`: the inhibition is 0% (inactive).

In the case of `Cn1c(-c2sccc2OCc2cccc(C(F)(F)F)c2)n[nH]c1=S`, the inhibition is -4% (inactive).

For the compound `O=C(CCN1C(=O)/C(=C/c2cccs2)SC1=S)NNC(=O)c1cccc(O)c1`, the inhibition is 0% (inactive).

Consider `COc1ccc(-c2nc(CN3CCN(c4ncccn4)CC3)c(C)o2)cc1C`, for which the inhibition is -2% (inactive).

On to `Cc1ccc(-c2ccc(/C=N/NC(=O)CN3CCOCC3)o2)cc1[N+](=O)[O-]`, for which the inhibition is -1% (inactive).

Take `C=CCC(CC=C)(C(N)=O)c1ccccc1`: the inhibition was 3% (inactive).

Consider `O=C(/C=C/c1ccccc1)Oc1coc(CSc2ncccn2)cc1=O`, for which the inhibition was 0% (inactive).

`Cc1nc(N2CCC(C)CC2)c2c(C)c(C(=O)Nc3cc(F)ccc3C)sc2n1`: the inhibition was -1% (inactive).

Turning to `Cc1ccc(S(=O)(=O)Cc2cc(-c3ccc(Cl)cc3)no2)cc1`, the inhibition is 0% (inactive).

For `COc1ccc(C(=O)C2CCCN(Cc3cccn3-c3ccccn3)C2)c(C)c1` (configuration not stated), the inhibition is 0% (inactive).

For `Cc1ccc(-c2ccc(/C=C(\C#N)C(N)=S)o2)c([N+](=O)[O-])c1`, the inhibition was 0% (inactive).

As to `CC(NC(=O)CC1SC(N)=NC1=O)c1ccccc1` (configuration not stated), the inhibition is -7% (inactive).

For `COc1ccc(Cl)cc1NC(=O)COC(=O)C(CC(C)C)N1C(=O)C2CC=CCC2C1=O` (configuration not stated), the inhibition is -1% (inactive).

Turning to `CCN(CC)S(=O)(=O)c1ccc(N2CCOCC2)c(NC(=O)C2COc3ccccc3O2)c1` (configuration not stated), the inhibition is 2% (inactive).

On to `Cc1c(CCOC(=O)c2cc([N+](=O)[O-])ccc2Cl)sc[n+]1CCCCS(=O)(=O)[O-]`, for which the inhibition is -1% (inactive).

In the case of `N#Cc1ccc(-c2nc3cc(C#N)c(C#N)cc3nc2-c2ccccc2)cc1C#N`, the inhibition is 1% (inactive).

For `CN(C)c1ccc(/C=N\S(=O)(=O)c2ccccc2)cc1`, the inhibition was -6% (inactive).

Consider `O=C(NCCCN1CCOCC1)c1ccccc1NS(=O)(=O)c1ccc(F)cc1`, for which the inhibition was 3% (inactive).

As to `CN1CCN(CC#CCC2(O)c3ccccc3-c3ccccc32)CC1`, the inhibition was -1% (inactive).

For `CCOC(=O)/C(C#N)=C/c1ccc(N2CCCCC2)cc1`, the inhibition was 0% (inactive).

Turning to `N#C/C(=C\c1ccc(-c2cccc([N+](=O)[O-])c2)o1)C(=O)NCCN1CCOCC1`, the inhibition was 0% (inactive).

In the case of `COc1ccc(CC2(CO)CCN(Cc3cnn(C)c3)CC2)cc1`, the inhibition is 8% (inactive).

With `CCOC(=O)N1CCC(c2cc(=O)n(-c3ccccc3)[nH]2)CC1`, the inhibition was 42% (active).

Turning to `Cc1ccc(OCC(=O)OC(C)CN(C)Cc2ccccc2)cc1` (configuration not stated), the inhibition is 0% (inactive).

For `Cc1[nH]c2ccccc2c1/C=C(/C#N)C(=O)NC(C)C`, the inhibition was 0% (inactive).

For `Cc1ccc(S(=O)(=O)/N=C(\N)c2ccc(F)cc2)cc1`, the inhibition is 0% (inactive).

`CC(CO)NCC12CC3CC(CC(C3)C1)C2` (configuration not stated): the inhibition is 0% (inactive).

`CCN(CC)C(=O)C(=O)c1cn(CC(=O)NCc2ccc3c(c2)OCO3)c2ccccc12`: the inhibition was 0% (inactive).

As to `CCCn1c(C(O)c2ccc(OCC)cc2)nc2ccccc21` (configuration not stated), the inhibition was 0% (inactive).
